The record followed here is PubChem BioAssay.

Where “and” joins values, the source holds several entries; their conditions need not be identical. Identical values can stand only once. Calls of active or inactive are those of the source.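 How the source made its calls, unless noted: active means normalized viability below 100% at a tested concentration; inactive means the rest.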

The nature of experiment [1]: ovarian cancer cell viability with rucaparib, profiling panel, oncology-focused library, rucaparib conditional (AID 1508598). The conditions noted are these: patient-derived ovarian cancer cells, CellTiter-Glo viability, 144 h, stronger effect = lower value.
Experiment [2] can be described thus: viability rescue of complex I mutant cybrids, primary screen, cell-based, galactose medium, ATP luminescence (AID 1645843;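 active means z-score of at least 1.8 in each of two replicates, scored against plate mean and spread of sample wells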;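 further: positive z means more ATP and so rescue of galactose-driven cybrid death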). The conditions noted are these: complex I mutant cybrid cells, 72 h, stronger effect = higher value.
Experiment [3] is described as follows: circadian clock period modulators, cell-based, LOPAC library, luminescence reporter (AID 2774; call rule not given here;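 further: values are relative to mean of DMSO wells on each plate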). The following applies: circadian reporter cells, at 7 µM, actives lie on both sides.
Experiment [4] concerns Hepatitis C virus NS3 helicase. Put plainly: HCV NS3 helicase inhibitors, primary screen, biochemical, fluorescence polarization, LOPAC1280 library (AID 687035; in the data active means inhibition above about 37%). The following applies: Purified HCV NS3 helicase, Cy5-dT15 ssDNA binding fluorescence polarization; stronger effect = higher value; concentration not given here.
Experiment [5] is described as follows: Cy5 fluorescence quenching or enhancement artefacts, artefact control for HCV NS3 helicase inhibitor project, biochemical, LOPAC1280 (AID 687037; call rule not given here). The following applies: Cy5-DNA-NS3h complex fluorescence interference counterscreen.
The test system of experiment [6] is Aerobactin synthetase IucA (Klebsiella pneumoniae). The experiment in a line: IucA aerobactin synthetase inhibitors, biochemical, Tocris library, absorbance (AID 1345561; call rule not given here;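 further: 100% = enzyme without compound and 0% = no enzyme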). The conditions noted are these: purified IucA enzyme assay, absorbance (OD) read-out; stronger effect = lower value;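 tested at 8 µM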.
Experiment [7] is described as follows: sensitizers of A549 cells to miR-34 induction, primary screen, imaging, A549 dox-inducible miR-34, nuclei and caspase counts (AID 1347080;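 active means compounds whose cell count with miR-34 switched on is under 0.7 times the count with it off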). The conditions noted are these: A549 miR-34 inducible, Hoechst nuclei count, 48 h.
Experiment [8] in a line: phospholipid biosynthesis inhibitors in animal cells, primary screen, cell-based, LOPAC library, screen 4 (AID 1347384; call rule not given here). The following applies: phospholipid biosynthesis inhibition screen, at 10 µM.
Experiment [9] can be described thus: inhibitors of Cryptococcus chitosan production, flow cytometry, Cibacron Brilliant Red staining (AID 1347148; call rule not given here;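 further: compound exposure lasted three days at 37 degrees C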). The following applies: Cryptococcus neoformans chitosan, stronger effect = lower value; at 10 µM unless noted.
The nature of experiment [10]: hESC survival regulators, cell-based (AID 493140; call rule not given here;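 further: cells exposed to compounds for four days before counting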). The conditions noted are these: human embryonic stem cell survival screen; stronger effect = higher value.
Experiment [11] is described as follows: liver-stage malaria parasite growth inhibition, primary screen, cell-based, HepG2, luciferase luminescence, HepG2 viability (AID 624349; in the data active means parasite load remaining mostly below about 12%, no sharp cut-off; inactive means mostly above about 10%;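 further: 100% = mean of DMSO negative control wells on the same plate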). The following applies: P. berghei liver stage in HepG2, luciferase luminescence, concentration not given here; parasite load remaining: stronger effect = lower value; viability: measured here: HepG2 viability without parasites.
Experiment [12] in a line: survival rescue of mitochondrial mutant cells in low glucose, primary screen, MELAS cybrids, Rieske KO mouse fibroblasts, CellTiter-Glo (AID 1508586;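 active means mean z-score across replicates of 1.96 or higher in either the MELAS or the Rieske mutant cell line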;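 further: z relative to plate mean and SD of compound and empty wells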).
Where [13] appears, read: at 0.0781 µM, OCI-C5x cells, with rucaparib 10 µM, 100% = cells with rucaparib alone.
Where [14] appears, read: at 0.0781 µM, OCI-C5x cells, without rucaparib.
[15] abbreviates: at 0.0781 µM, OCI-P5x cells, with rucaparib 20 µM, 100% = cells with rucaparib alone.
[16] abbreviates: at 0.0781 µM, OCI-P5x cells, without rucaparib.
The mark [17] stands for this setting: at 0.313 µM, OCI-C5x cells, with rucaparib 10 µM, 100% = cells with rucaparib alone.
[18] abbreviates: at 0.313 µM, OCI-C5x cells, without rucaparib.
The mark [19] stands for this setting: at 0.313 µM, OCI-P5x cells, with rucaparib 20 µM, 100% = cells with rucaparib alone.
[20] abbreviates: at 0.313 µM, OCI-P5x cells, without rucaparib.
The mark [21] stands for this setting: at 1.25 µM, OCI-C5x cells, with rucaparib 10 µM, 100% = cells with rucaparib alone.
The mark [22] stands for this setting: at 1.25 µM, OCI-C5x cells, without rucaparib.
[23] abbreviates: at 1.25 µM, OCI-P5x cells, with rucaparib 20 µM, 100% = cells with rucaparib alone.
Setting [24] is: at 1.25 µM, OCI-P5x cells, without rucaparib.
Setting [25] is: at 5 µM, OCI-C5x cells, with rucaparib 10 µM, 100% = cells with rucaparib alone.
The mark [26] stands for this setting: at 5 µM, OCI-C5x cells, without rucaparib.
Setting [27] is: at 5 µM, OCI-P5x cells, with rucaparib 20 µM, 100% = cells with rucaparib alone.
Setting [28] is: at 5 µM, OCI-P5x cells, without rucaparib.
Where [29] appears, read: stronger effect = lower value, cell number ratio, induced over uninduced.
[30] abbreviates: measured here: relative caspase fold change +Dox/-Dox.
Where [31] appears, read: measured here: total cells with miR-34 induction, stronger effect = lower value.
[32] abbreviates: measured here: total cells without miR-34 induction.

Regarding `Cn1cc(C2=C(c3ccc(Cl)cc3Cl)C(=O)NC2=O)c2ccccc21`, the viability in experiment [1] (setting [13]) is 110% (inactive); in experiment [1] (setting [14]), 112% (inactive); in experiment [1] (setting [15]), 106% (inactive); in experiment [1] (setting [16]), 81.9% (active); in [1] (setting [17]) it was 122% (inactive); in [1] (setting [18]) it was 106% (inactive). Moreover, the viability was 97.2% (active) in experiment [1] (setting [19]); 89.8% (active) in [1] (setting [20]); 126% (inactive) in [1] (setting [21]); 111% (inactive) in [1] (setting [22]); 96.3% (active) in [1] (setting [23]); 84.5% (active) in experiment [1] (setting [24]). Further, the viability in [1] (setting [25]) was 114% (inactive); in experiment [1] (setting [26]), 120% (inactive); in experiment [1] (setting [27]) it was 89.2% (active); in experiment [1] (setting [28]) it was 83.9% (active). Besides, the z-score in experiment [2] was 1.59 (inactive) and 0.305 (inactive).
`CCSC(=N)N`: the period change in experiment [3] is 0.115 h (inactive). Besides, in experiment [4], the inhibition is -2% (inactive). For the same molecule, the fluorescence ratio (interference) in experiment [5] is 1 (inactive). Also, the remaining activity in [6] is 116% (inactive). For the same molecule, the fold change in [7] (setting [29]) was 1.03 (inactive) and 0.939 (inactive) and 0.949 (inactive); in experiment [7] (setting [30]) it was 0.74 and 0.98 and 1.59. Also, the cell count was 10300 and 5940 and 9910 in experiment [7] (setting [31]); 10000 and 6330 and 10400 in experiment [7] (setting [32]). Moreover, the molecule was called inactive in experiment [8]. The z-score in experiment [2] is 0.125 (inactive) and 0.13 (inactive).
Consider `O=C1CCc2c(ccc3ccccc23)O1`, for which, in experiment [6], the remaining activity is 100% (inactive). For the same molecule, the fold change is 0.939 (inactive) and 0.91 (inactive) in [7] (setting [29]); 0.854 and 0.797 in experiment [7] (setting [30]). The cell count in experiment [7] (setting [31]) was 5380 and 8760; in [7] (setting [32]), 5730 and 9620. Further, the fold fluorescence in experiment [9] was 3.79 [at 252.2 µM] (inactive). In addition, the z-score in experiment [2] was -0.32 (inactive).
Consider `CN(C)CCCn1cc(C2=C(c3c[nH]c4ccccc34)C(=O)NC2=O)c2ccccc21`, for which, in experiment [10], the survival was 60.4 (inactive). In addition, the parasite load remaining in experiment [11] is 40.8% (inactive). The viability in experiment [11] is 101%; in experiment [1] (at 0.000305 µM, OCI-C5x cells, with rucaparib 10 µM, 100% = cells with rucaparib alone) it was 111% (inactive); in experiment [1] (at 0.000305 µM, OCI-C5x cells, without rucaparib), 113% (inactive); in experiment [1] (at 0.000305 µM, OCI-P5x cells, with rucaparib 20 µM, 100% = cells with rucaparib alone), 94.2% (active); in experiment [1] (at 0.000305 µM, OCI-P5x cells, without rucaparib), 96.8% (active); in experiment [1] (at 0.00122 µM, OCI-C5x cells, with rucaparib 10 µM, 100% = cells with rucaparib alone), 124% (inactive). Besides, the viability in experiment [1] (at 0.00122 µM, OCI-C5x cells, without rucaparib) is 118% (inactive); in experiment [1] (at 0.00122 µM, OCI-P5x cells, with rucaparib 20 µM, 100% = cells with rucaparib alone), 102% (inactive); in experiment [1] (at 0.00122 µM, OCI-P5x cells, without rucaparib), 96% (active); in [1] (at 0.00488 µM, OCI-C5x cells, with rucaparib 10 µM, 100% = cells with rucaparib alone), 118% (inactive); in experiment [1] (at 0.00488 µM, OCI-C5x cells, without rucaparib) it was 118% (inactive); in experiment [1] (at 0.00488 µM, OCI-P5x cells, with rucaparib 20 µM, 100% = cells with rucaparib alone), 104% (inactive). Also, the viability in [1] (at 0.00488 µM, OCI-P5x cells, without rucaparib) is 101% (inactive); in experiment [1] (at 0.0195 µM, OCI-C5x cells, with rucaparib 10 µM, 100% = cells with rucaparib alone) it was 118% (inactive); in experiment [1] (at 0.0195 µM, OCI-C5x cells, without rucaparib), 108% (inactive); in [1] (at 0.0195 µM, OCI-P5x cells, with rucaparib 20 µM, 100% = cells with rucaparib alone), 103% (inactive); in experiment [1] (at 0.0195 µM, OCI-P5x cells, without rucaparib) it was 105% (inactive); in experiment [1] (setting [13]), 113% (inactive). For the same molecule, the viability is 120% (inactive) in experiment [1] (setting [14]); 101% (inactive) in experiment [1] (setting [15]); 105% (inactive) in [1] (setting [16]); 120% (inactive) in [1] (setting [17]); 134% (inactive) in experiment [1] (setting [18]); 108% (inactive) in experiment [1] (setting [19]). Also, the viability is 109% (inactive) in [1] (setting [20]); 122% (inactive) in [1] (setting [21]); 130% (inactive) in experiment [1] (setting [22]); 116% (inactive) in [1] (setting [23]); 109% (inactive) in [1] (setting [24]); 109% (inactive) in experiment [1] (setting [25]). For the same molecule, the viability in [1] (setting [26]) is 146% (inactive); in [1] (setting [27]) it was 101% (inactive); in experiment [1] (setting [28]), 105% (inactive). Moreover, the remaining activity in experiment [6] is 99.8% (inactive). In addition, the fold change was 1.07 (inactive) and 1 (inactive) and 1.3 (inactive) in [7] (setting [29]); 0.742 and 0.718 and 1.02 in experiment [7] (setting [30]). In addition, the cell count in [7] (setting [31]) is 1180 and 5040 and 4700; in experiment [7] (setting [32]), 1100 and 5040 and 3620. For the same molecule, the fold fluorescence in experiment [9] is 5.95 [at 121.2 µM] (inactive). The z-score in experiment [12] (MELAS cybrid survival, CellTiter-Glo 48 h, stronger effect = higher value) was -0.455 (inactive); in experiment [12] (Rieske KO mouse fibroblast survival, CellTiter-Glo 72 h), -0.16; in experiment [2] it was -0.475 (inactive).
